Rev-erbA mod: modulators of Rev-erb alpha DNA binding, primary screen, biochemical, FITC-DNA, fluorescence polarization, uHTS. Rev-erbα–FITC-DNA binding, 90 min. activity, % at 10 µM. 0.79% of 370,000 active. AID 1259318, 2017;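 active means activity above about 14%, limit read from the data; passing the limit was not always enough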;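 further: 0% = DMSO wells with 35 nM protein and 100% = DMSO wells with 750 nM protein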
ABCB6 inh MLPCN: ABCB6 transporter inhibitors, primary screen, K562-ABCB6 cells, flow cytometry, MLPCN library; K562-ABCB6 porphyrin accumulation, 1 h; hits give low values; AID 602162, 2011; fluorescence ratio to DMSO, % at 10 µM; 0.19% of 360,000 active;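 active means fluorescence ratio to DMSO below 75%, the collection mean minus 3 SD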;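 further: signal is porphyrin accumulated inside mitochondria; 100% equals median channel fluorescence of DMSO control wells; lower ratio means ABCB6 inhibition with less porphyrin fluorescence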
VLA-4 inh: inhibition in human VLA-4 binding assay, primary screen, VLA-4 allosteric modulator project, MLPCN library, flow cytometry, VLA-4 expressing cells; Integrin alpha-4 (Homo sapiens), P13612; ligand binding flow cytometry; inhibition, % (about 7 µM as worked out from the volumes in the protocol); 0.2% of 330,000 active; AID 2557, 2010; in the data active means inhibition above about 50%
Exocytosis inh: LAMP-1 surface exposure blockers, TALL-104 cells – cell-based, flow cytometry, MLPCN library, primary screen. TALL-104 LAMP-1 surface exposure; cells stimulated with thapsigargin and PMA. inhibition, % at 10 µM. 0.66% of 360,000 active. AID 651702, 2012;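 active means inhibition above about 55%, limit read from the data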
PG9 binder: binders of HIV-1 gp120 antibody PG9, primary screen, biochemical, TR-FRET; inhibition, % at 6.7 µM; HIV-1 gp120 / PG9 antibody interaction; AID 624416, 2012; 0.43% of 360,000 active; TR-FRET gp120-PG9 antibody binding; in the data active means inhibition above about 8.5%
* hit, by the source's call; i = inactive; ? = inconclusive; nt = not tested or not shown; ! = a repeat was not active. Compounds with a hit are over-represented: about 2% of the library has one in this group of screens.

SMILES	Rev-erbA mod	ABCB6 inh MLPCN	VLA-4 inh	Exocytosis inh	PG9 binder
Oc1ccc(Br)cc1-c1cc(-c2ccccc2)n[nH]1	6	92	2	0	-1
COCCCn1c(SCCc2ccccc2)nc2cc(OC)c(OC)cc2c1=N	-3	89	6	60*	0
c1ccc(COc2ccc(OCCN3CCCC3)cc2)cc1	0	91	11	0	-2
C[C@@H]1NC(=O)[C@H]2C[C@@]3(c4ccccc4)c4ccccc4N[C@H]3N2C1=O	-3	nt	nt	nt	nt
Cc1cc(C)nc(/N=c2/ssnc2Cl)c1	3	106	28	82*	1
COc1cc(/C=C(/C#N)C(=O)c2c(C)[nH]c3ccccc23)ccc1OCC#N	-7	100	-7	57*	2
Cc1noc(C)c1C(=O)Nc1sc2c(c1C(N)=O)CCCCC2	-1	93	16	-1	0
O=C1c2ccccc2-c2onc3ccc(NCc4ccco4)c1c23	nt	336	-356	56*	nt
CCOC(=O)[C@]12CCCC3=C1N(CCC3)C(=O)[C@@H](CC(=O)NCC1CCCCC1)C2	6	nt	nt	nt	nt
Cc1ccc(SCc2c(C(=O)N/N=C/c3ccccc3)nnn2-c2nonc2N)cc1	1	98	10	85*	-4
CCCCNC(=O)C1CCCN1C(=O)Nc1ccc2c(c1)OCO2 (stereo not drawn)	2	nt	nt	nt	nt
COc1cc(N=c2ssnc2Cl)c(OC)cc1Cl	1	104	3	99*!	2
CNc1sc(C(=O)c2cccs2)c(N)c1-c1nc2ccccc2s1	4	112	-16	65*	0
Cn1c(C(=O)Nc2ccc3c(c2)OCCO3)cc2c(=O)n(C)c3ccccc3c21	-16	99	-18	80*	1
Cc1c(C)c2ccc(OS(C)(=O)=O)c(C)c2oc1=O	-5	69*	8	-3	-1
O=C(CCCCCn1c(=S)[nH]c2cc3c(cc2c1=O)OCO3)N1CCN(C(=O)c2ccco2)CC1	-1	89	-14	-3	12*
CC(C)(C)NC(=O)C(c1cccnc1)N(C(=O)c1cccs1)c1ccc(C(C)(C)C)cc1 (stereo not drawn)	-2	nt	nt	nt	nt
Cc1cccc(OCC(=O)N/N=C\c2cccn2C)c1C	3	67*	-4	3	-2
O=C1CC(c2ccccc2)=C(c2ccccc2)C1	1	99	nt	-2	1
CC(=O)OC12CCCN(C1)/C(=C/c1ccccc1)C2 (stereo not drawn)	0	nt	nt	nt	nt
CCNC(=O)N(C)[C@H]1C[C@H]2c3[nH]c4cccc(-c5cccc(F)c5)c4c3CCN2C(=O)[C@H]1[C@H](C)O	0	nt	nt	nt	nt
CN(c1ccccc1)S(=O)(=O)c1ccc(NC(=O)c2nc(S(C)(=O)=O)ncc2Cl)cc1	-2	40*	33	31	0
O=C(CSc1nnc(-c2cccnc2)n1C1CCCCC1)NC1CCCCCC1	-1	nt	nt	nt	nt
COc1ccc2[nH]c3c4c(ccc3c2c1)C(=O)C=CC4=O	-3	105	nt	-3	10*
C#CCOCCOCCOCCNc1nc(N2CCN(C(=O)CCCCCCCCCCNC(=O)[C@H](CCCCN)n3cc(C[C@@H](C)CC)nn3)CC2)nc(N2CCN(C(=O)CCCCCCCCCCNC(=O)[C@@H]([C@H](C)O)n3cc(C)nn3)CC2)n1	nt	95	-3	97*	nt
SMILES	Rev-erbA mod	ABCB6 inh MLPCN	VLA-4 inh	Exocytosis inh	PG9 binder
COC[C@H]1CCCN1c1cccc2c1S(=O)(=O)N1CC[C@H](C1)O2	-5	nt	nt	nt	nt
CNc1sc(C(=O)c2ccc(F)cc2)c(N)c1-c1nc2ccccc2s1	-3	99	-60	4	-3
CCOC(=O)c1c(CN2CCN(c3ccccc3)CC2)oc2ccc(O)cc12	2	100	26	-1	2
COc1ccc(OC)c2sc(N(CCCN(C)C)C(=O)c3ccc(S(=O)(=O)N4CCc5ccccc5C4)cc3)nc12	nt	nt	53*	nt	nt
O=C(CS(=O)c1ccc(C(F)(F)F)cc1[N+](=O)[O-])Oc1ccccc1 (stereo not drawn)	0	99	25	56*	2
O=C(C(=O)c1ccc(O)cc1)c1ccccc1	4	93	58*	-9	2
COc1cccc(C(=O)O/N=C(\N)c2ccncc2)c1	-4	105	9	-1	1
C=CCn1c(=S)[nH]c2nc3c(cc2c1=O)CCCC3	-6	70*	4	0	1
COCCN1C(=O)/C(=C/c2ccc(OCc3ccc(C(=O)O)cc3)c(OC)c2)SC1=Nc1ccccc1	-7	102	2	79*	-1
Cc1cc(Cl)ccc1NNC(N)=S	-1	98	10	62*	-2
COc1cc(NS(=O)(=O)c2ccc(NC(C)=O)cc2)nc(OC)n1	-4	98	4	5	-3
O=[N+]([O-])c1ccc(Cl)c(C2Nc3cccc4cccc(c34)N2)c1	-10	99	31	56*	-4
COC(=O)C1=C(C)N(Cc2ccc(Br)cc2)C(=S)NC1c1ccccc1 (stereo not drawn)	9	nt	nt	nt	1
COc1ccc(N2C(=O)CC(Sc3n[nH]c(-c4cccc(C)c4)n3)C2=O)cc1 (stereo not drawn)	-4	94	8	95*	-1
NC(N)=N/N=C/c1ccc(OCc2ccc(Cl)cc2)cc1	6	84	32	73*	-2
Cc1cc(C)c(S(=O)(=O)/N=C2/C=C(SCC(=O)O)C(=O)c3ccccc32)cc1C	nt	139	nt	79*	nt
CCc1ccc2c(c1)/C(=C/C(=O)c1cccs1)C(=O)N2	-2	102	21	104*	-3
CC(C)(Cc1cc(CC(C)(C)C(=O)O)cc(C(C)(C)C)c1)C(=O)O	-1	93	47	-6	-2
CCC(=O)Nc1nnc(SCC(=O)N2c3ccccc3CC2C)s1 (stereo not drawn)	2	103	9	0	0
COc1cc(C)c(S(=O)(=O)NCc2ccc3c(c2)OCO3)cc1C	4	71*	12	1	-2
CCOc1ccc(C(C)=O)cc1N1C(=O)C2C3C=CC(O3)C2C1=O (stereo not drawn)	nt	99	-139	105*	nt
O=C(N/N=C/c1cc(Br)c(O)c(Br)c1O)c1cccnc1	-12	97	6	65*	-14
O=C(c1ccc(Cn2cc(Br)cn2)cc1)N1N=C(C(F)F)CC1(O)C(F)F (stereo not drawn)	8	100	6	?	-1
CC(O)CC(=O)OC[C@]12CC[C@H]3[C@@](C)(CC[C@H]4C(C)(C)CCC[C@]34C)[C@@H]1CC(C1=CC(=O)OC1O)O2 (stereo partly drawn)	-2	104	nt	56*	0

Source: PubChem (several laboratories)
